{"source": "PubChem BioAssay (Tox21)", "note": "Records with an inconclusive call do not appear. Entries that show only a call come without a potency. Some compounds were tested as several samples or in several runs, with calls that do not always agree. Calls of active or inactive are those of the source. Unless noted, calls follow the shape of the dose curve; as a rule, active = well fitted curve in the direction sought with a large enough effect in the repeat runs; inconclusive = weak or mixed curves; inactive = no such curve, though single readings can be large; an effect the other way counts as inactive or inconclusive.", "data": [{"test_system": "not listed separately", "assay": "qHTS assay to identify small molecule antagonists of the retinoid-related orphan receptor gamma (ROR-gamma) signaling pathway - cell viability counter screen (AID 1159520); also: nearly all actives have a fitted effect of over 50% in size; also: potency is read from the fitted curve at half-maximal effect", "conditions": "Tet-on RORgamma CHO cells viability, ATP luminescence, 16 h; series mostly up to 92.4 µM; activity, negative = cytotoxicity: at the top concentration", "in_short": "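Tet-on ROR gamma CHO cells were given compounds for 2 hr, then doxycycline hyclate at 1 uM final, and incubated 16 hr at 37 C. Viability was measured as ATP content by CellTiter-Glo luminescence.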", "values": [{"smiles": "CCCCOCCOC(C)=O", "Potency": "inactive"}, {"smiles": "CCOP(=S)(OCC)OP(=S)(OCC)OCC", "Potency": "inactive"}, {"smiles": "Cc1cccc(N=Nc2ccc(N(C)C)cc2)c1", "Potency": "inactive"}, {"smiles": "COc1ccc(C=O)cc1OC", "Potency": "inactive"}, {"smiles": "CC(C)(C#N)N=NC(C)(C)C#N", "Potency": "inactive"}, {"smiles": "CC1CC(=O)O1", "note": "(stereo not given)", "Potency": "inactive"}, {"smiles": "CS(=O)(=O)NC(=O)c1cc(Oc2ccc(C(F)(F)F)cc2Cl)ccc1[N+](=O)[O-]", "Potency": "inactive"}, {"smiles": "CC(C)(c1ccc(OCC2CO2)cc1)c1ccc(OCC2CO2)cc1", "note": "(stereo not given)", "Potency": "inactive"}, {"smiles": "[CH3][Sn]([Cl])([Cl])[Cl]", "Potency": "inactive"}, {"smiles": "CCOP(=O)(OCC)OCC", "Potency": "inactive"}, {"smiles": "COP(=S)(OC)SCn1nnc2ccccc2c1=O", "Potency": "inactive"}, {"smiles": "CC1=C(C(=O)Nc2ccccc2)SCCO1", "Potency": "inactive"}, {"smiles": "CC[n+]1c(-c2ccccc2)c2cc(N)ccc2c2ccc(N)cc21", "Potency": "inactive"}, {"smiles": "O=C(O)CF", "Potency": "inactive"}, {"smiles": "CSc1nc(NC(C)C)nc(NC(C)C)n1", "Potency": "inactive"}, {"smiles": "CCCCSP(=O)(SCCCC)SCCCC", "Potency": "inactive"}, {"smiles": "c1ccc2c(c1)Nc1ccccc1S2", "activity, negative = cytotoxicity": "-12.1% [at 42.5 µM] (inactive)"}, {"smiles": "CC(C)=CC1C(C(=O)OCc2cccc(Oc3ccccc3)c2)C1(C)C", "note": "(stereo not given)", "Potency": "inactive"}, {"smiles": "Cc1cc(Cl)ccc1N=CN(C)C", "Potency": "inactive"}, {"smiles": "CCCCOC(=O)COC(=O)c1ccccc1C(=O)OCCCC", "Potency": "inactive"}, {"smiles": "COC(=O)Nc1nc2ccccc2[nH]1", "Potency": "inactive"}, {"smiles": "Clc1ccc(C(Cl)(Cl)Cl)cc1", "Potency": "inactive"}, {"smiles": "O=NN1CCOCC1", "Potency": "inactive"}, {"smiles": "CC1(C)C(C(=O)OC(C#N)c2cccc(Oc3ccccc3)c2)C1(C)C", "note": "(stereo not given)", "Potency": "inactive"}, {"smiles": "C=CC(Cl)CCl", "note": "(stereo not given)", "Potency": "inactive"}, {"smiles": "CCC/C=N/O", "Potency": "inactive"}, {"smiles": "Clc1cccc(C(Cl)(Cl)Cl)n1", "Potency": "inactive"}, {"smiles": "CCCCCCCCCc1ccc(O)cc1", "Potency": "61.8 µM (active) and inactive"}, {"smiles": "CC(C)Nc1nc(Cl)nc(NC(C)C)n1", "Potency": "inactive"}, {"smiles": "Nc1ccc2ccccc2c1", "Potency": "inactive"}, {"smiles": "O=C(O)c1nn(Cc2ccc(Cl)cc2Cl)c2ccccc12", "Potency": "inactive"}, {"smiles": "Nc1ncn[nH]1", "Potency": "inactive"}, {"smiles": "CNC(=S)S", "Potency": "inactive"}, {"smiles": "O=[N+]([O-])c1ccc(Nc2ccccc2)cc1", "activity, negative = cytotoxicity": "-11.9% (inactive)"}, {"smiles": "O=S(=O)(O)C(F)(F)C(F)(F)C(F)(F)C(F)(F)C(F)(F)C(F)(F)C(F)(F)C(F)(F)F", "Potency": "inactive"}, {"smiles": "Brc1ccc(Br)cc1", "Potency": "inactive"}, {"smiles": "C=C(C)C#N", "Potency": "inactive"}, {"smiles": "O=C1CCCO1", "Potency": "inactive"}]}, {"target": "Nuclear receptor ROR-gamma (Homo sapiens) (UniProt P51449)", "assay": "qHTS assay to identify small molecule antagonists of the retinoid-related orphan receptor gamma (ROR-gamma) signaling pathway (AID 1159521; also: top concentration of the series differs between compounds; nearly all actives have a fitted effect of over 50% in size)", "conditions": "Tet-on RORgamma CHO cells, RORE-luciferase, 16 h; series mostly up to 92.4 µM; activity change, negative = inhibition: at the top concentration", "in_short": "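Inducible-expression reporter assay: doxycycline (1 uM final) switched on RORγ in CHO cells bearing a ROR response element-luciferase construct, with test compounds present from 2 h beforehand. Decreased luminescence after 16 h defined antagonist activity.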", "values": [{"smiles": "CCCCOCCOC(C)=O", "Potency": "inactive"}, {"smiles": "CCOP(=S)(OCC)OP(=S)(OCC)OCC", "Potency": "inactive"}, {"smiles": "Cc1cccc(N=Nc2ccc(N(C)C)cc2)c1", "Potency": "inactive"}, {"smiles": "CS(=O)(=O)NC(=O)c1cc(Oc2ccc(C(F)(F)F)cc2Cl)ccc1[N+](=O)[O-]", "Potency": "inactive"}, {"smiles": "CC(C)(c1ccc(OCC2CO2)cc1)c1ccc(OCC2CO2)cc1", "note": "(stereo not given)", "activity change, negative = inhibition": "-31% (inactive)"}, {"smiles": "CCOP(=O)(OCC)OCC", "Potency": "inactive"}, {"smiles": "COP(=S)(OC)SCn1nnc2ccccc2c1=O", "activity change, negative = inhibition": "8.67% (inactive)"}, {"smiles": "CC1=C(C(=O)Nc2ccccc2)SCCO1", "Potency": "inactive"}, {"smiles": "CC[n+]1c(-c2ccccc2)c2cc(N)ccc2c2ccc(N)cc21", "Potency": "inactive"}, {"smiles": "CCCCSP(=O)(SCCCC)SCCCC", "Potency": "inactive"}, {"smiles": "COC(=O)Nc1nc2ccccc2[nH]1", "Potency": "inactive"}, {"smiles": "Clc1ccc(C(Cl)(Cl)Cl)cc1", "activity change, negative = inhibition": "-0.329% (inactive)"}, {"smiles": "O=NN1CCOCC1", "Potency": "inactive"}, {"smiles": "C=CC(Cl)CCl", "note": "(stereo not given)", "Potency": "inactive"}, {"smiles": "Clc1cccc(C(Cl)(Cl)Cl)n1", "Potency": "inactive"}, {"smiles": "Nc1ccc2ccccc2c1", "Potency": "inactive"}, {"smiles": "O=C(O)c1nn(Cc2ccc(Cl)cc2Cl)c2ccccc12", "Potency": "inactive"}, {"smiles": "Nc1ncn[nH]1", "Potency": "inactive"}, {"smiles": "Brc1ccc(Br)cc1", "Potency": "inactive"}, {"smiles": "O=C1CCCO1", "Potency": "inactive"}]}, {"test_system": "not listed separately", "assay": "qHTS assay to identify small molecule agonists of the AP-1 signaling pathway - cell viability counter screen (AID 1159525; calls by dose curve; also: nearly all actives have a fitted effect of over 55% in size)", "conditions": "ME-180 AP-1-bla cells viability, ATP luminescence, 5 h; series mostly up to 76.8 µM; viability change, negative = cytotoxic: at the top concentration", "in_short": "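AP-1-bla ME-180 cells in Opti-MEM with 0.5% dialyzed FBS, compound exposure 5 h at 37 C in 15-point titration. Viability read in the same wells as ATP content by CellTiter-Glo luminescence, normalised to tetra-n-octylammonium bromide and DMSO controls.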", "values": [{"smiles": "CCCCOCCOC(C)=O", "Potency": "inactive"}, {"smiles": "CCOP(=S)(OCC)OP(=S)(OCC)OCC", "Potency": "inactive"}, {"smiles": "Cc1cccc(N=Nc2ccc(N(C)C)cc2)c1", "Potency": "inactive"}, {"smiles": "COc1ccc(C=O)cc1OC", "Potency": "inactive"}, {"smiles": "CC(C)(C#N)N=NC(C)(C)C#N", "Potency": "inactive"}, {"smiles": "CC1CC(=O)O1", "note": "(stereo not given)", "Potency": "inactive"}, {"smiles": "CS(=O)(=O)NC(=O)c1cc(Oc2ccc(C(F)(F)F)cc2Cl)ccc1[N+](=O)[O-]", "Potency": "inactive"}, {"smiles": "CC(C)(c1ccc(OCC2CO2)cc1)c1ccc(OCC2CO2)cc1", "note": "(stereo not given)", "Potency": "inactive"}, {"smiles": "[CH3][Sn]([Cl])([Cl])[Cl]", "Potency": "inactive"}, {"smiles": "CCOP(=O)(OCC)OCC", "Potency": "inactive"}, {"smiles": "COP(=S)(OC)SCn1nnc2ccccc2c1=O", "Potency": "inactive"}, {"smiles": "CC1=C(C(=O)Nc2ccccc2)SCCO1", "Potency": "inactive"}, {"smiles": "CC[n+]1c(-c2ccccc2)c2cc(N)ccc2c2ccc(N)cc21", "viability change, negative = cytotoxic": "5.77% [at 35.3 µM] (inactive)"}, {"smiles": "O=C(O)CF", "Potency": "inactive"}, {"smiles": "CSc1nc(NC(C)C)nc(NC(C)C)n1", "Potency": "inactive"}, {"smiles": "CCCCSP(=O)(SCCCC)SCCCC", "Potency": "inactive"}, {"smiles": "c1ccc2c(c1)Nc1ccccc1S2", "Potency": "inactive"}, {"smiles": "CC(C)=CC1C(C(=O)OCc2cccc(Oc3ccccc3)c2)C1(C)C", "note": "(stereo not given)", "Potency": "inactive"}, {"smiles": "Cc1cc(Cl)ccc1N=CN(C)C", "Potency": "inactive"}, {"smiles": "CCCCOC(=O)COC(=O)c1ccccc1C(=O)OCCCC", "Potency": "inactive"}, {"smiles": "COC(=O)Nc1nc2ccccc2[nH]1", "Potency": "inactive"}, {"smiles": "Clc1ccc(C(Cl)(Cl)Cl)cc1", "viability change, negative = cytotoxic": "-5.79% (inactive)"}, {"smiles": "O=NN1CCOCC1", "Potency": "inactive"}, {"smiles": "CC1(C)C(C(=O)OC(C#N)c2cccc(Oc3ccccc3)c2)C1(C)C", "note": "(stereo not given)", "Potency": "inactive"}, {"smiles": "C=CC(Cl)CCl", "note": "(stereo not given)", "Potency": "inactive"}, {"smiles": "CCC/C=N/O", "Potency": "inactive"}, {"smiles": "Clc1cccc(C(Cl)(Cl)Cl)n1", "Potency": "inactive"}, {"smiles": "CC(C)Nc1nc(Cl)nc(NC(C)C)n1", "Potency": "inactive"}, {"smiles": "Nc1ccc2ccccc2c1", "Potency": "inactive"}, {"smiles": "O=C(O)c1nn(Cc2ccc(Cl)cc2Cl)c2ccccc12", "Potency": "inactive"}, {"smiles": "Nc1ncn[nH]1", "Potency": "inactive"}, {"smiles": "CNC(=S)S", "Potency": "inactive"}, {"smiles": "O=[N+]([O-])c1ccc(Nc2ccccc2)cc1", "Potency": "inactive"}, {"smiles": "O=S(=O)(O)C(F)(F)C(F)(F)C(F)(F)C(F)(F)C(F)(F)C(F)(F)C(F)(F)C(F)(F)F", "viability change, negative = cytotoxic": "-29.2% (inactive)"}, {"smiles": "Brc1ccc(Br)cc1", "Potency": "inactive"}, {"smiles": "C=C(C)C#N", "Potency": "inactive"}, {"smiles": "O=C1CCCO1", "Potency": "inactive"}]}]}
